# Bioassay records deposited in PubChem by National Center for Advancing Translational Sciences (NCATS).
# KB-3-1 tox: KB-3-1 parental cell cytotoxicity | Potency, µM (titrated, usually from 46.1 µM), most hits filed as cytotoxic | 1.4% of 400,000 active | KB-3-1 viability, CellTiter-Glo ATP luminescence, 72 h | AID 1347075; note: % is set by controls: 0 for no effect and ±100 for the full control effect; nearly all actives have a fitted effect of over 60% in size
#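 Luminescent ATP read-out (CellTiter-Glo) measures survival of drug-naive KB-3-1 cells after 72 h compound exposure at 37 °C. Titration series was screened from lowest to highest concentration, with DMSO vehicle plates as background controls.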
# MCF10A rereplic: induces DNA re-replication in MCF 10a normal breast cells. Potency, µM (doses to about 46.1 µM), for the others: at the highest dose activity, positive = re-replication, hits mostly activators. MCF 10A DNA re-replication, Hoechst nuclear intensity, 48 h. 2.9% of 350,000 active; note: % of control where 0% means no effect; nearly all actives have a fitted effect of over 50% in size
# SW480 rerep: DNA re-replication induction in SW480 cells. SW480 DNA re-replication, Hoechst DNA content imaging, 48 h. Potency, µM (top dose mostly 46.1 µM), inactives show at the highest dose re-replication activation, hits mostly activators. 1.8% of 340,000 active; note: % of control where 0% means no effect; nearly all actives have a fitted effect of over 55% in size
#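 Readout is total intensity of Hoechst-stained nuclei, excited at 405 nm and collected at 500-530 nm. Compound treatment lasted 48 hr at 37 C in 5% CO2 before staining.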
# PINK1 expr mod: PINK1 expression modulation; PINK1 immunofluorescence, high-content cytometry, 24 h; Potency, µM (doses to about 76.6 µM), without a hit: at the top dose activation (PINK1 increase), most hits filed as activators; 0.2% of 410,000 active; AID 624263; active = well fitted activation curve with a large enough effect; inconclusive = small, poorly fitted or top-dose-only effect; cell line not stated here; note: % of control where 0% means no effect; nearly all actives have a fitted effect of over 65% in size
#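 Stable cell line, 250 cells/well, 12 h attachment; compounds pinned at 5 concentrations, 24 h; CCCP control. Fixed with nuclear dye, primary antibodies 12 h at 10 degrees C, secondary plus cell stain; laser-scanning cytometer read.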
# KB-V1 cytotox: kills drug-selected multidrug resistant KB-V1 cells; KB-V1 MDR cells viability, CellTiter-Glo, 72 h; Potency, µM (highest dose often 46.1 µM), hits mostly cytotoxic; 3.4% of 400,000 active; AID 1347076; note: % is set by controls: 0 for no effect and ±100 for the full control effect; nearly all actives have a fitted effect of over 60% in size
#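 Compound-treated KB-V1 multidrug-resistant cells, 72 h, 37 degrees C; viability by CellTiter-Glo. Fitted qHTS curves give the values.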
# Numbers without * were called inactive; i = inactive; ? = inconclusive; nt = no result shown; [ ] = another dose, or the depositor's remark. Hits are enriched below; roughly 6.7% of the tested compounds scored in any of these assays. Unless noted, calls come from the whole dose curve; as a rule, active = well fitted curve in the direction sought with a large enough effect; inconclusive = small, poorly fitted or top-dose-only effect, or another doubt; inactive = no such curve, though single readings can be large; an effect the other way counts as inactive or inconclusive. Potency is the fitted concentration of half-maximal effect.
SMILES,KB-3-1 tox,MCF10A rereplic,SW480 rerep,PINK1 expr mod,KB-V1 cytotox
CCCn1c(SCc2nc(N)nc(N3CCCCC3)n2)nc2c1c(=O)n(C)c(=O)n2C,i,11.2%,-1.0%,0.5%,i
CCOc1ccc(CN2C(=O)c3ccccc3Sc3ccc(C(=O)NC4CCC(C)CC4)cc32)cc1 (centres undefined),i,nt,nt,0.8%,i
O=[N+]([O-])c1ccc(/C=C2\C=C(C(O)c3ccc([N+](=O)[O-])cc3)c3ccccc32)cc1 (centres undefined),?,nt,nt,19.3%,?
CCCCCCc1ccc(-c2ncc(N)cn2)cc1,i,12.6µM*,7.4%,3.5%[38.3 µM],i
Cc1cc(C)n(CC(O)Cn2c3ccc(Cl)cc3c3cc(Cl)ccc32)c(=O)n1 (centres undefined),i,2.4%,3.7%,2.2%[38.3 µM],16.4µM*
Cc1ccc(-c2cc(C(=O)NN=C3CCCC3)c3ccccc3n2)cc1,i,0.6%,-4.4%,0.4%,i
COCc1ccc(-c2c(-c3ccc(OC)cc3)oc(=O)c3cc(OC)c(OC)cc23)cc1,i,2.59µM*,16.1%,-0.1%,i
C=CCc1cc(C(=O)N2CCCCC2)ccc1O,?,-0.9%,0.8%,-1.7%[38.3 µM],20.6µM*
Cc1cc(C(=O)COc2ccccc2C(N)=O)c(C)n1CC1CCCO1 (centres undefined),i,12.2%,0.2%,-1.2%,4.61µM*
Cc1ccc(Cn2c(SCC(=O)NCc3ccccc3)nc3ccsc3c2=O)cc1,nt,nt,nt,0.0%,nt
CCc1noc(C)c1C(=O)Nc1nc(-c2ccc(OC)cc2)cs1,i,24.6%,18.4µM*,?,i
O=C(c1ccccc1F)N1CCN(Cc2cccc(Cl)c2)CC1,i,-0.4%,0.3%,0.8%[38.3 µM],20.6µM*
COc1ccc(-c2cc3nc[nH]c(=O)c3s2)cc1,i,19.0%,-8.9%,-1.3%,i
Cc1nc2nc(-c3ccc(Cl)cc3Cl)nn2c(C)c1CCC(=O)Nc1ccc(F)cc1,i,nt,nt,-5.0%,i
Fc1cccc(F)c1-n1c(CN2CCOCC2)csc1=S,i,0.9%,24.5%,1.1%,i
Cc1ccc(N2CCN(S(=O)(=O)c3nnc(NC(=O)c4cccc(F)c4)s3)CC2)cc1,i,nt,nt,0.4%,i
O=C(N/N=C/c1ccc([N+](=O)[O-])o1)c1cn2ccc3ccccc3c2n1,i,?,20.6µM*,12.7%,i
O=C(COc1coc(CN2CCN(c3ccc(F)cc3)CC2)cc1=O)NC1CCCC1,i,2.2%,-5.5%,1.9%,i
Cc1nc2ccccc2c2c1CC(C(C)(Cl)Br)O2 (centres undefined),?,2.0%,-19.0%,0.9%,4.61µM*
COc1ccc(-c2coc3c(C(=O)NCc4ccccc4)cccc23)c(C)c1,i,nt,nt,0.3%,?
CC(=O)c1sc(N/N=C\c2ccccc2O)nc1C,?,16.4µM*,?,1.0%,i
COc1ccc(C(CCNCc2ccc(OC(C)C)cc2)C(C)C)cc1 (centres undefined),i,-11.6%,18.6%,-2.7%,14.6µM*
Cc1cc(C(=O)NNC(=O)Nc2ccc(Cl)cc2)no1,i,3.8%,-12.2%,2.4%,i
CCCC1O[C@@H]2C[C@H]3[C@@H]4CCC5=CC(=O)C=C[C@]5(C)[C@H]4[C@@H](O)C[C@]3(C)[C@]2(C(=O)CO)O1 (some centres undefined),i,5.5%,-27.3%,2.3%,i
Cc1ccccc1-c1ccnc2c(-c3ccc(F)cc3)c(C)nn12,i,nt,nt,4.8%,i
Cc1nc(NC(=O)/C=C/c2ccccc2)sc1C(=O)Nc1ccc(Cl)cc1,i,16.4µM*,?,-0.5%,i
CC(=O)N1N=C(c2ccc(C)cc2)CC1c1ccco1 (centres undefined),i,?,-10.4%,-2.3%,i
Cc1ccc(CSc2nnc(-n3c(=O)c(C#N)cc4c(=O)n5cc(C)ccc5nc43)s2)cc1,i,nt,nt,-0.3%,i
CCN(Cc1ccccc1)c1ccc(/C=C/c2ccnc3ccccc23)cc1,i,nt,nt,1.8%,i
